# Screening data from PubChem.
# HDAC3 inhib – inhibitors of human histone deacetylase 3; recombinant HDAC3, fluorogenic peptide/trypsin coupled, fluorescence; inhibition, % at 8.3 µM; actives 0.15% (n = 320,000); AID 2718; in the data active = inhibition above about 26%, passing the limit was not always enough; inconclusive = no clear call, values can overlap the other calls
# ALR inh – human ALR oxidase inhibition via reduced H2O2 | purified ALR, DTT oxidation, H2O2 HRP-luminol luminescence | inhibition, % (concentration not given with the values) | P55789 | actives 3.8% (n = 290,000) | AID 485317;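 active = mean replicate inhibition above about 79%, with every replicate also reaching it, limit read from the data; inconclusive = only one of the two criteria met; inactive = mean below limit and not every replicate reaching it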
# NPR1 activator – GC-A (human) enzyme activation; P16066; HEK293 GC-A cells, cGMP TR-FRET, EC30 ANP; 0% at EC30 ANP, 100% saturating ANP; activation, % at 10 µM; actives 0.14% (n = 370,000); AID 1671463; in the data active = activation above about 40%
# NPR2 activator – GC-B (human) receptor activation; P20594; HEK293-GC-B cells, CNP EC30, cGMP TR-FRET; 0% at EC30 CNP, 100% saturating CNP; activation, % at 10 µM; actives 0.11% (n = 370,000);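 active = activation at 10 µM reaching about 35% in either raw or pattern-adjusted values, limit read from the data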
# Target sequence (P20594 whole entry, looked up): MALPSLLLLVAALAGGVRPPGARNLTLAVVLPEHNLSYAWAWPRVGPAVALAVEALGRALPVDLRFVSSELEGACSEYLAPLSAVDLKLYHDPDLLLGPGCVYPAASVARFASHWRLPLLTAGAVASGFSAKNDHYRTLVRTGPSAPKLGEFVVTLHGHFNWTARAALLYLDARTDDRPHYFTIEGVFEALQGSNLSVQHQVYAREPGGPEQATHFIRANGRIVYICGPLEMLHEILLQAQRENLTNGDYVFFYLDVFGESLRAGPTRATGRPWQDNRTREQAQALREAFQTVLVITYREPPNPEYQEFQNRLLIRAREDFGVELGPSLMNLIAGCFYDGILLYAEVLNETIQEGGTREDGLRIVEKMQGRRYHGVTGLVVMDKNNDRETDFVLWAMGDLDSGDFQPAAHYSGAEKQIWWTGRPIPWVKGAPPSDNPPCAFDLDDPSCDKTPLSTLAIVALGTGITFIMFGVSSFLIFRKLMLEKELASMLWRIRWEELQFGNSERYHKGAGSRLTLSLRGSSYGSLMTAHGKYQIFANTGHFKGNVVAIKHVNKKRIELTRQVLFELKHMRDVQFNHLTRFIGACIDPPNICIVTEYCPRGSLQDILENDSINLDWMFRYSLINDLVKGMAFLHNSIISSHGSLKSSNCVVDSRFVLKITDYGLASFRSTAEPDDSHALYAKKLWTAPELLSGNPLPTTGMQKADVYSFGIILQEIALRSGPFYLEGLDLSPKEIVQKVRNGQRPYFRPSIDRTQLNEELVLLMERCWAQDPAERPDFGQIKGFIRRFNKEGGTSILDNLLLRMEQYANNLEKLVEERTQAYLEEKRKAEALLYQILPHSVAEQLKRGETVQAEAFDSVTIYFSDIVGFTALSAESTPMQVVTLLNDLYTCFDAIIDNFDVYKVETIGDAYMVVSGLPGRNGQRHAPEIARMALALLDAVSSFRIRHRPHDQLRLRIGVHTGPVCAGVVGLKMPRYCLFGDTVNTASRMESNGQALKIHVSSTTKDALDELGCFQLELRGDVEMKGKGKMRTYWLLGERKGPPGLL
# Starred values were filed as active, the others as inactive; u = inconclusive; x = not tested or not shown. Shown is part of a subset that was picked to be rich in hits.
SMILES,HDAC3 inhib,ALR inh,NPR1 activator,NPR2 activator
C=CCOc1cccc(C(=O)N2CCCC(Nc3ccc4c(c3)OCCO4)C2)c1 (centres undefined),0,91*,0,0
CN(/N=C/c1ccc(-c2ccc([N+](=O)[O-])cc2)o1)c1ccccc1,-1,3,4,-11
COc1cc(C2Nc3cc(C)c(C)cc3NC3=C2C(=O)CC(C)(C)C3)ccc1OC(C)=O (centres undefined),-2,80*,-4,-8
CN(C)CCC(=O)c1ccc(F)cc1,4,18,72*,0
Cc1c(O)ccc2c(CN3CCN(Cc4ccccc4)CC3)cc(=O)oc12,-21,x,-1,4
CC(C)(C)NC(=O)CSc1nnc(-c2ccccc2)c(-c2ccccc2)n1,9,9,x,x
COC(=O)[C@]12C[C@H](CC(=O)N3CCSCC3)C(=O)N(Cc3ccc4c(c3)OCO4)C1=C[C@H](COCc1ccccc1)O[C@@H]2C,x,x,-2,5
O=C(NCCN1CCN(c2ccccc2F)CC1)C1CCCN(S(=O)(=O)c2cnc[nH]2)C1 (centres undefined),3,88*,4,-6
Cn1c(=O)c2c(nc(SCCN3CCOCC3)n2C)n(C)c1=O,-5,-2,6,3
Cc1ccc(C(c2c(O)nc3n(c2=O)CCS3)c2c(O)nc3n(c2=O)CCS3)cc1,6,97*,2,4
NC(=O)C1CCCCc2c1[nH]c1ccc(Cl)cc21 (centres undefined),4,98*,-12,-10
CCOC(=O)c1c(CSc2cccs2)n(C)c2cc(Br)c(O)c(CN(C)C)c12,5,99*,-11,-3
O=S1(=O)c2ccc(N3CCSCC3)cc2Oc2ccccc2CN1Cc1cn(Cc2ccc(Cl)cc2)nn1,x,x,2,6
C=CCN=C1NC(c2ccccc2C(F)(F)F)C(C(=O)OC)=C(C)N1Cc1ccc(C(F)(F)F)cc1 (centres undefined),x,x,-6,-11
c1ccc(-c2nc3cnccn3c2Nc2ccc3c(c2)OCCO3)cc1,9,x,45*,36*
C=CCN1C(=O)/C(=c2\sc3nc(=O)c(Cc4ccccc4Cl)nn3c2=O)c2ccccc21,4,96*,-2,-14
Cc1ccc(CNC(=O)CN2C(=O)COc3ccc(S(=O)(=O)N4CCCCC4)cc32)o1,1,7,2,-8
Cc1ccccc1N1C(=O)CC(Nc2ccc3c(c2)OCO3)C1=O (centres undefined),3,95*,1,2
O=C(N/N=C\c1ccc(O)c([N+](=O)[O-])c1)c1ccccc1-n1cccc1,11,52,-1,-2
O=C(CSc1nnc(-c2cccnc2)n1Cc1ccco1)Nc1ccc(Cl)cc1,x,x,-6,-8
CC1(C)C(=O)C2(CCCCC2)C(=O)OC1c1cccc([N+](=O)[O-])c1 (centres undefined),-5,-3,0,0
Cc1ccc(/C=N/Nc2cccc(C(=O)O)c2)s1,8,98*,-2,5
O=C(Sc1nnc(-c2ccccc2)o1)N1c2ccccc2Sc2ccccc21,-1,93*,0,-2
COc1ccccc1/C=C/CN1CCSCC1,2,-2,2,6
Cc1ccccc1Nc1c(-c2cccnc2)nc2ccccn12,-14,68,20,10
SMILES,HDAC3 inhib,ALR inh,NPR1 activator,NPR2 activator
O=C(COC(=O)/C=C/C(=O)N1CCN(c2ccccc2)CC1)NCc1ccc(F)cc1,1,67,0,-3
COC(=O)[C@]12C[C@H](CC(=O)N3CCN(C(=O)c4ccco4)CC3)C(=O)N(CCC3=CCCCC3)C1=C[C@H](C(C)C)O[C@@H]2C1CC1,x,x,0,-2
CCCn1c(NCc2cccc(OC)c2OC)nc2ccccc21,-5,98*,-6,-2
O=C(NCc1ccco1)c1cc2c(s1)CSC2,u,99*,x,x
COc1ccc(C2C(C#N)=C(N)Oc3cc(N)ccc32)cc1 (centres undefined),-4,95*,10,1
COc1ccc(CC(=O)Nc2nc3ccccc3s2)cc1S(=O)(=O)N1CCOCC1,3,-4,28,-7
Cc1ccc(S(=O)(=O)NC(=O)c2cc(C)n(-c3ccc(N(C)C)cc3)c2C)cc1,-7,95*,2,-1
CCOc1cc(/C=C2\C(=O)ON=C2c2ccccc2)cc(Br)c1O,9,x,22,7
CC(=O)Nc1cccc(Oc2ncnc3scc(-c4ccccc4)c23)c1,3,20,39,46*
O=C(NCc1ccccn1)c1ccc(CNS(=O)(=O)c2ccc(F)cc2)cc1,0,-3,-5,-1
CC12CCC(C(=O)N3CCN(c4ccccc4)CC3)(CC1=O)C2(C)C (centres undefined),-18,99*,0,3
Cc1oc(=O)c(NC(=O)c2cccc(Cl)c2)cc1C(=O)c1ccccc1,4,97*,6,-1
O=S(=O)(NCC(c1ccco1)N1CCc2ccccc21)c1ccccc1 (centres undefined),-6,97*,-13,-11
CCn1c(=O)cc(SCC(=O)Nc2ccc3c(c2)OCO3)c2ccccc21,1,-2,3,0
COc1ccccc1C(=O)Nc1cccc(-c2cn3ccsc3n2)c1,x,x,-2,-7
CC(=O)Nc1ccc(NC(=O)c2ccc3c(c2)CCN3S(C)(=O)=O)cc1,1,-5,2,3
CCC(=O)OCCNc1cc(Sc2nc3ccccc3[nH]2)c2nonc2c1[N+](=O)[O-],1,x,43*,27
Fc1ccccc1CNC(=S)Nc1cccc(C(F)(F)F)c1,2,5,3,3
Cc1ccc(-n2[nH]c(C)c(/C=N/NC(=O)c3ccc(O)cc3O)c2=O)cc1,2,94*,x,x
COc1ccc(NC(=O)CSc2nc3c(cc2C#N)CN(C)CC3)cc1,8,97*,5,0
Cc1cc(C(=O)N2CCCC(N3CCN(c4cccc(Cl)c4)CC3)C2)nn1C (centres undefined),-2,22,4,-1
C=C(C)CN=c1scc(C)n1/N=C/c1ccco1,5,99*,-1,1
O=C(O)C1CCCCN1c1ccccc1[N+](=O)[O-] (centres undefined),x,x,1,8
O=c1c(C(c2ccc(O)cc2)c2c(O)nc3n(c2=O)CCS3)c(O)nc2n1CCS2,13,x,8,-2
S=c1[nH]nc(Nc2cccc3ccccc23)s1,u,97*,1,-2
SMILES,HDAC3 inhib,ALR inh,NPR1 activator,NPR2 activator
O=C(C1CCN(c2cncnc2)CC1)N1CCCC1,x,x,-4,-3
Cc1cccc(NC(=O)CN(C2=NC3CS(=O)(=O)CC3S2)c2ccccc2F)c1 (centres undefined),-1,99*,1,-4
O=C1C(Nc2ccccc2)=C2CCCC=C2N1c1ccccc1,-2,102*,2,1
Cc1nc(C#N)c(N/N=C/c2c(F)cccc2Cl)o1,-2,98*,1,-4
CC(CCN1CCC(C(O)(c2ccccc2)c2ccccc2)CC1)Oc1cccc(C(F)(F)F)c1 (centres undefined),x,x,-16,-5
COc1cc(/C=N/NC(N)=O)ccc1OCC(=O)Nc1cc(C)c(C)cc1Br,-5,x,-2,-4
CC(=O)NCc1ccc(S(=O)(=O)N/N=C/c2ccc(Br)cc2)cc1,-4,7,1,3
CC1(C(=O)NS(=O)(=O)c2ccccc2Cl)CCN1C(=O)c1cccc2ccccc12 (centres undefined),x,x,0,1
